As usually defined, the inhibition is the drop in the measured response relative to a control, in per cent.

In PubChem BioAssay one finds growth inhibition, inhibition and outcome data, which are given here for 18 compounds.

A short description of test [1]: antimalarial activity against Dd2 strain (AID 2302;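 active means growth inhibition above 50% at the single 2 µM test dose, taken to imply half-maximal potency below 2 µM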;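 further: 0% = DMSO untreated growth and 100% = chloroquine plus artemisinin killed control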). Particulars: P. falciparum Dd2 in RBCs, LDH growth readout, 72 h; at 2 µM; hits give high values.
Test [2] in a line: HepG2 cytotoxicity, primary screen, cytotoxicity control for P. falciparum antimalarial project, cell-based, ATP luminescence (AID 2303;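 active means inhibition above 50%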;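 further: 0% = DMSO wells and 100% = digitonin-killed cells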). Particulars: HepG2 viability, 24-48 h, at 10 µM, hits give high values.
For test [3], the target named is L-lactate dehydrogenase (Plasmodium falciparum (isolate CDC / Honduras)) (UniProt Q27743). The experiment in a line: PfLDH activity inhibition – cell lysate, 3D7 strain, counter-screen for P. falciparum growth inhibition project (AID 2304).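 Further: 0% = vehicle and 100% = reference inhibitor.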 Particulars: P. falciparum 3D7 crude extract, LDH APAD/NBT absorbance; at 2 µM; hits give high values. A general note: A counterscreen serves to expose hits that act by an unwanted route or on another target.

Test [4] can be described thus: inhibition of 3D7 malaria parasite growth – strain 3D7 (AID 2306).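 Further: 0% = DMSO wells and 100% = chloroquine plus artemisinin control wells.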 Particulars: P. falciparum 3D7 erythrocytic growth, LDH absorbance, 72 h; at 2 µM; hits give high values.
Test [5] addresses Calcium-dependent protein kinase 1 (Plasmodium falciparum (isolate 3D7)) (UniProt P62344). The experiment in a line: PfCDPK1 kinase inhibitors, biochemical, TCAMS library (AID 1159585; cut-off not given, nearly all actives have IC50 up to about 0.98 µM;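 further: inhibitors leave more ATP so luminescence rises with inhibition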). To be noted: recombinant PfCDPK1, Kinase-Glo ATP depletion luminescence. In general terms: In Kinase-Glo more light means more ATP remaining.
Test [6] deals with Plasmodium falciparum protein kinase 6 (PK6, PF3D7_1337100) (UniProt Q8IDW1). The test can be described thus: PfPK6 kinase inhibitors, biochemical, TCAMS library (AID 1159586). Particulars: recombinant PfPK6, Kinase-Glo ATP depletion luminescence.
In test [7] the target is Protein kinase 7 (PK7), Plasmodium falciparum 3D7 (PF3D7_0213400) (UniProt Q7YTF7). The test can be described thus: inhibition of Plasmodium PK7 catalytic activity – biochemical, TCAMS antimalarial set, Kinase-Glo luminescence (AID 1159587). Particulars: recombinant PfPK7, Kinase-Glo ATP depletion luminescence.
For test [8], the target named is Calcium-dependent protein kinase 4 (Plasmodium falciparum (isolate 3D7)) (UniProt Q8IBS5). The test can be described thus: PfCDPK4 kinase inhibitors, biochemical, TCAMS library (AID 1159588; cut-off not given, nearly all actives have IC50 up to about 0.91 µM). Particulars: recombinant PfCDPK4, Kinase-Glo ATP depletion luminescence.

Values without a mark were called inactive. For part of these data: Entries with a potency or affinity are not part of this list. Active and inactive are the calls of the source. Unless noted, how the calls were made is not given here.

Calcium-dependent protein kinase 1 (Plasmodium falciparum (isolate 3D7)), sequence (P62344 whole entry, looked up): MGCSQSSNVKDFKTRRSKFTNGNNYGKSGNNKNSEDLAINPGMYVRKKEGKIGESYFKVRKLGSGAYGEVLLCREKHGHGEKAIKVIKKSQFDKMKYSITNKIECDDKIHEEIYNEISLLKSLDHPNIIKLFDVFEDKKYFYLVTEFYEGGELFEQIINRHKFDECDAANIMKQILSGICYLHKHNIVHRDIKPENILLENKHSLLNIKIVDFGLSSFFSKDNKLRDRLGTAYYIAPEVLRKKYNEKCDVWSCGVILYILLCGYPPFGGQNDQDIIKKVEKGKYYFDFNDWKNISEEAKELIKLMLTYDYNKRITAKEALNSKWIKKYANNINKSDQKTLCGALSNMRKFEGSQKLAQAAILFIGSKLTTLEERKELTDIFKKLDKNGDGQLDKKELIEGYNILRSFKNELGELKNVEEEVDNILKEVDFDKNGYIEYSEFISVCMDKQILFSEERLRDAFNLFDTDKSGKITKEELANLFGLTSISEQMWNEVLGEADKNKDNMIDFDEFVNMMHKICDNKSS
Plasmodium falciparum protein kinase 6 (PK6, PF3D7_1337100), sequence (Q8IDW1 1-305): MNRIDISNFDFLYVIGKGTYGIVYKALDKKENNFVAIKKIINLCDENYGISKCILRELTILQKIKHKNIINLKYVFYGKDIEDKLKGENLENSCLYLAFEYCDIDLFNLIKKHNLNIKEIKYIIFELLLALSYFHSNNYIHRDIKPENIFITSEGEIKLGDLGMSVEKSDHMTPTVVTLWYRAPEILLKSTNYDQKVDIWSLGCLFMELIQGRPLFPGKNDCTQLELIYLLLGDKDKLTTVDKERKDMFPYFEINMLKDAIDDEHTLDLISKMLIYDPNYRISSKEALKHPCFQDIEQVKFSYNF
Protein kinase 7 (PK7), Plasmodium falciparum 3D7 (PF3D7_0213400), sequence (Q7YTF7 1-343): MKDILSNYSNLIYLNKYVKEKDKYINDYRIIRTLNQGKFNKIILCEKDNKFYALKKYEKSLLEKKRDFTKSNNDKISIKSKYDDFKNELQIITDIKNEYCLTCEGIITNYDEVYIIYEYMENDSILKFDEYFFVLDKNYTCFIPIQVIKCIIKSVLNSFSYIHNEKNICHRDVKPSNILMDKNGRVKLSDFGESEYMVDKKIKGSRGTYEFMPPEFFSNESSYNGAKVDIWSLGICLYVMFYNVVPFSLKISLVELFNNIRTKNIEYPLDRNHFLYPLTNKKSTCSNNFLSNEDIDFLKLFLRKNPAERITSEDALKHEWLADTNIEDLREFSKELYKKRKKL
L-lactate dehydrogenase (Plasmodium falciparum (isolate CDC / Honduras)), sequence (Q27743 whole entry, looked up): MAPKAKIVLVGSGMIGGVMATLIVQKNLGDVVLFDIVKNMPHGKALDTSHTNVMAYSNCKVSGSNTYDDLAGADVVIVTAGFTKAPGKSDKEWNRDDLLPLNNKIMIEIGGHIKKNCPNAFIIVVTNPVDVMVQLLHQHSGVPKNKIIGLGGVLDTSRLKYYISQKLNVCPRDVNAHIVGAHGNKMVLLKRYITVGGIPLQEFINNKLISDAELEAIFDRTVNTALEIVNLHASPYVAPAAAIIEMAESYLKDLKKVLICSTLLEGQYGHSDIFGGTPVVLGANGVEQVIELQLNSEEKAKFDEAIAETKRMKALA
Calcium-dependent protein kinase 4 (Plasmodium falciparum (isolate 3D7)), sequence (Q8IBS5 whole entry, looked up): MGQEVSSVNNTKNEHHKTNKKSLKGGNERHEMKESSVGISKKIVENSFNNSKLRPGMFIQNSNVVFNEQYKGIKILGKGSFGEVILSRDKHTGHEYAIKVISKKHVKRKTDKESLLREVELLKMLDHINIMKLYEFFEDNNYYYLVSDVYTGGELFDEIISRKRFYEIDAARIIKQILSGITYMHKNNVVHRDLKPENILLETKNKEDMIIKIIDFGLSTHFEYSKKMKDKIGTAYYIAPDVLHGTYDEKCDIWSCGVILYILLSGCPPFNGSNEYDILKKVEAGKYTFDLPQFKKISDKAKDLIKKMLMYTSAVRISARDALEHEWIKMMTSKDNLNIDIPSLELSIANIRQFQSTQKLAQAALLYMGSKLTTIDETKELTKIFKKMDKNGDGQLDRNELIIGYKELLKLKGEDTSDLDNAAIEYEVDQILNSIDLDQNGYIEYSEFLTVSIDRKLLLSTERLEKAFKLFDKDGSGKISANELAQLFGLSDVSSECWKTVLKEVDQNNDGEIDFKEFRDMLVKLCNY

For the compound `Cc1ccc(/C=C/C(=O)NC2CCC(N3CCC(c4ccccc4C)CC3)CC2)cc1F` (centres undefined), the growth inhibition in test [1] is 18%; in test [4] it was 96% (active). Moreover, the inhibition in test [2] was 51% (active); in test [3], 2%. The outcome in test [5], in test [6], in test [7] and in test [8] was inactive.

Take `COc1ccc(-n2ccnc2SCC(=O)Nc2cc(C(F)(F)F)ccc2Cl)c(OC)c1`: the growth inhibition in test [1] is 76% (active); in test [4] it was 98% (active). Besides, the inhibition in test [2] was 0%; in test [3] it was -8%. Also, the outcome in test [5], in test [6], in test [7] and in test [8] was inactive.

On to `Cc1cc(NS(=O)(=O)c2cccc(C(C)N3CCC(N4CCCC4)CC3)c2)ccc1C(C)C` (centres undefined), for which the growth inhibition in test [1] was 53% (active); in test [4] it was 100% (active). Also, the inhibition in test [2] is 30%; in test [3], -2%. Also, the outcome in test [5], in test [6], in test [7] and in test [8] was inactive.

On to `CCc1ccc(-c2nc3cc(NC(=O)c4ccc([N+](=O)[O-])o4)ccc3o2)cc1`, for which the growth inhibition in test [1] was 80% (active); in test [4] it was 97% (active). In addition, the results for the inhibition in test [2] and in test [3] were 4% and 3%, respectively. Besides, the result in test [5], in test [6], in test [7] and in test [8] was inactive.

`CCN(CC)CCOc1ccc(NC(=O)c2oc3ccccc3c2C=Cc2ccccc2)cc1`: the growth inhibition is 54% (active) in test [1] and 98% (active) in test [4]. Also, the inhibition in test [2] was 51% (active); in test [3], -2%. For the same compound, the result in test [5], in test [6], in test [7] and in test [8] was inactive.

For the compound `COc1ccc2cc(-c3nc(-c4c(Cl)cccc4Cl)[nH]c3-c3ccnc(NCCCN4CCCCC4C)c3)ccc2c1` (centres undefined), the growth inhibition in test [1] was 86% (active); in test [4], 94% (active). Further, the inhibition in test [2] was 19%; in test [3] it was -1%. In addition, the result in test [5], in test [6], in test [7] and in test [8] was inactive.

With `Cc1cccc2[nH]c(-c3cccc(-c4ccc(CN5CCN(CCO)CC5)cc4)c3)nc12`, the growth inhibition in test [1] was 63% (active); in test [4] it was 101% (active). Also, the inhibition is 12% in test [2] and -4% in test [3]. Further, the result in test [5], in test [6], in test [7] and in test [8] was inactive.

As to `CCCCCOc1ccc(C(O)C(CCC(CN2CCCCCC2)C(O)c2ccc(OCCCCC)cc2)CN2CCCCCC2)cc1` (centres undefined), the figures for the growth inhibition in test [1] and in test [4] were 93% (active) and 99% (active), respectively. Moreover, the results for the inhibition in test [2] and in test [3] were 99% (active) and 0%, respectively. The result in test [5], in test [6], in test [7] and in test [8] was inactive.

For the compound `CNc1ccc(CNCc2cccc(-c3ccc(-c4nc5c(C)cccc5[nH]4)cc3)c2)cc1`, the growth inhibition in test [1] was 83% (active); in test [4], 102% (active). Besides, the inhibition is 26% in test [2] and -4% in test [3]. Further, the result in test [5], in test [6], in test [7] and in test [8] was inactive.

As to `C[C@@H]1CN(c2cnn(Cc3ccc(NC(=O)Nc4ccc(F)cc4[N+](=O)[O-])cc3)c(=O)c2Cl)C[C@H](C)N1`, the figures for the growth inhibition in test [1] and in test [4] were 10% and 89% (active), respectively. In addition, the inhibition was 4% in test [2] and -2% in test [3]. Further, the result in test [5], in test [6], in test [7] and in test [8] was inactive.

As to `CC(C)NCc1ccc(-c2cccc(-c3nc4ccccc4[nH]3)c2)cc1`, the growth inhibition in test [1] is 34%; in test [4] it was 101% (active). In addition, the inhibition in test [2] was 21%; in test [3] it was 0%. The outcome in test [5], in test [6], in test [7] and in test [8] was inactive.

As to `Cc1cc(NCCCOc2ccc(Cl)cc2)nc(NCc2ccccc2)n1`, the growth inhibition in test [1] is 20%; in test [4] it was 95% (active). Further, the inhibition in test [2] was 45%; in test [3], 0%. For the same compound, the outcome in test [5], in test [6], in test [7] and in test [8] was inactive.

As to `CC(C)C[C@H](Nc1ccnc(NCC2CCCCC2)n1)C(=O)NCCc1ccccc1`, the growth inhibition is 66% (active) in test [1] and 88% (active) in test [4]. The inhibition in test [2] was 10%; in test [3], 0%. For the same compound, the result in test [5], in test [6], in test [7] and in test [8] was inactive.

Turning to `O=C(N[C@@H](Cc1ccccc1)C(=O)O)c1cc(-c2ccc(F)cc2)no1` (tested in a mixture with another compound), the results for the growth inhibition in test [1] and in test [4] were 49% and 96% (active), respectively. Besides, the inhibition was -2% in test [2] and -3% in test [3]. Moreover, the outcome in test [5], in test [6], in test [7] and in test [8] was inactive.

With `Oc1c(CN2CCCC(C(F)(F)F)C2)cc(Cl)c2ccccc12` (centres undefined), the growth inhibition is 53% (active) in test [1] and 94% (active) in test [4]. In addition, the figures for the inhibition in test [2] and in test [3] were 23% and 4%, respectively. For the same compound, the outcome in test [5], in test [6], in test [7] and in test [8] was inactive.

As to `O=C(Nc1cccc(N2CCC(NCc3cccnc3)CC2)c1)c1cccc(C(F)(F)F)c1`, the growth inhibition in test [1] is 2%; in test [4], 98% (active). In addition, the results for the inhibition in test [2] and in test [3] were 26% and -3%, respectively. Moreover, the outcome in test [5], in test [6], in test [7] and in test [8] was inactive.

In the case of `OC(CNC1CCCCC1)Cn1c2ccc(I)cc2c2cc(I)ccc21` (centres undefined), the growth inhibition is 93% (active) in test [1] and 100% (active) in test [4]. The inhibition in test [2] is 10%; in test [3], 2%. Also, the outcome in test [5], in test [6], in test [7] and in test [8] was inactive.

As for `Fc1ccc(C=NNc2ccnc3ccc(C(F)(F)F)cc23)cc1`, the values for the growth inhibition in test [1] and in test [4] were 6% and 90% (active), respectively. For the same compound, the inhibition in test [2] was 22%; in test [3] it was 4%. The outcome in test [5], in test [6], in test [7] and in test [8] was inactive.
